{"source": "PubChem BioAssay (NCI)", "note": "Several values for one entry are separate records, joined by “and”; a condition that tells them apart may be missing. Equal entries are not always repeated. Compounds without any hit were thinned out: in the full panel of roughly 83,000, 20% have a hit.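 96-well plates, one dose, 48 hours. Percent growth reported; active if below 10.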 A number with no mark means an inactive call. Activity calls are given as the source filed them."}
{"test_system": "MDA-MB-468 breast", "experiment": "NCI-60 one-dose screen, 48 h (100 = growth as untreated, 0 = no growth, -100 = all killed)", "details": "10 µM unless noted"}
{"smiles": "COc1c(/C(C)=N/N=c2sc(C(C)=O)nn2-c2ccc(Cl)cc2)c(Oc2ccccc2)c(OC)c2occc12", "growth": "106% and 98.8%"}
{"smiles": "COc1cc(OC)cc(C(=O)Nc2cc(-c3cccnc3)nc(NCCCN3CCOCC3)n2)c1", "growth": "83.2%"}
{"smiles": "CC(=O)O[C@H]1Cc2c([nH]c3ccccc23)[C@@H](c2ccc(Cl)cc2)N1C(=O)CCNC(C)(C)C", "growth": "8.31% (active)"}
{"smiles": "CCOC(=O)/C=C1\\S/C(=N\\Nc2cc(=O)[nH]c3ccc(Br)cc23)N(c2ccccc2)C1=O", "growth": "56.1%"}
{"smiles": "O=C(NCCc1ccccc1)C1CCC(=O)N1Cc1ccc(Br)cc1", "note": "(configuration not stated)", "growth": "108%"}
{"smiles": "CN1CCN(Cc2ccc3c(NNC(=O)c4ccccc4)nc4cc(F)ccc4n23)CC1", "growth": "-12.5% (active)"}
{"smiles": "CN(C)c1ccc2c(c1)OC(N)=C(C#N)C2c1ccc2c(c1)CCO2", "note": "(configuration not stated)", "growth": "18.3%"}
{"smiles": "O=S(=O)(NCCCNc1nccc(-c2c(-c3cccc(F)c3)nc3occn23)n1)c1cccc2ccccc12", "growth": "15.3%"}
{"smiles": "CCN(C(=O)c1cc2ccccc2[nH]1)[C@H]1CCC[C@@H](NCc2ccc(OC)cc2)C1", "growth": "80.7%"}
{"smiles": "COc1cccc(NC(=O)c2cccc(-c3cc(=O)c4c(OC)c(OC)c(OC)cc4o3)c2)c1", "growth": "79%"}
{"smiles": "CC1Cc2c(N(C)C)ncnc2N(C)c2ccc(Cl)cc21", "note": "(configuration not stated)", "growth": "28.7%"}
{"smiles": "Nc1nc(-c2cccc([N+](=O)[O-])c2)c(N=Nc2ccccc2Cl)s1", "growth": "55.2%"}
{"smiles": "Cn1c(=O)c(F)c(Nc2ccc(I)cc2F)c2c(=O)n(C[C@@H](O)CO)cnc21", "growth": "77.9%"}
{"smiles": "CCCCCc1ccc(S(=O)(=O)Nc2cccc(-c3csc(NC(=O)CCCCCN4CCN(CCO)CC4)n3)c2)cc1", "growth": "85%"}
{"smiles": "O=[N+]([O-])c1ccc(CO)cc1", "growth": "0.448% (active)"}
{"smiles": "FC(F)(F)c1ccc2c(c1)N(CCCN1CCN(C3CC3)CC1)c1ccccc1S2", "growth": "54.1%"}
{"smiles": "CCN(CC)c1ccc(C(=N)c2ccc(N(CC)CC)cc2)cc1", "growth": "-24.8% (active)"}
{"smiles": "COC(=O)CNC(=O)[C@H](Cc1ccccc1)NCc1ccncc1", "growth": "97.4%"}
{"smiles": "CC1=C2CC/C(C)=C/CC[C@]3(C)O[C@H]3CC/C(C)=C/[C@H]2OC1", "growth": "98.6%"}
{"smiles": "O=C(CSc1nnc(-c2cc(-c3ccc(Cl)cc3)nc3ccccc23)n1-c1ccccc1)Nc1ccc(Cl)cc1", "growth": "110%"}
{"smiles": "COc1ccc(C2CC(c3cccc(Nc4ccncc4)c3)=NN2c2ccc(Cl)cc2)cc1", "note": "(configuration not stated)", "growth": "45.3%"}
{"smiles": "O=C1c2c(c3c4cccnc4[nH]c3c3ccc4ccccc4c23)C(=O)N1CCO", "growth": "57.6%"}
{"smiles": "COc1cc(C2CC(c3ccc(Nc4ccnc5cc(Cl)ccc45)cc3)=NN2c2ccccc2)cc(OC)c1OC", "note": "(configuration not stated)", "growth": "44.6%"}
{"smiles": "COC(=O)[C@]12CC[C@@H](C)[C@H](C)[C@@H]1C1=CC[C@@H]3[C@@]4(C)C(C=O)=C[C@@](C)(COC(=O)/C=C/c5ccccc5)[C@@H]4[C@H](O)C[C@@]3(C)[C@]1(C)CC2", "growth": "14.9%"}
{"smiles": "COC(=O)c1c2c(n3ccccc13)C(=O)c1ccccc1C2=O", "growth": "95.7%"}
{"smiles": "COc1ccc(S(=O)(=O)NC2c3ccccc3CC2O)cc1OC", "note": "(configuration not stated)", "growth": "111%"}
{"smiles": "O=C(Oc1ccc[nH]c1=O)c1cc([N+](=O)[O-])cc([N+](=O)[O-])c1", "growth": "119%"}
{"smiles": "COC(=O)c1ccc(-n2cc(CCCOS(=O)(=O)c3ccc(F)cc3)nn2)cc1", "growth": "108%"}
{"smiles": "CCCOC(=O)C1(O)CCCC1", "growth": "97.1%"}
{"smiles": "Cc1ccc2c(C(C[N+](=O)[O-])c3ccco3)c(-c3ccccc3)[nH]c2c1", "note": "(configuration not stated)", "growth": "8.5% (active)"}
{"smiles": "CC(=O)NCCSC(=O)C(=O)SCCNC(C)=O", "growth": "103%"}
{"smiles": "COc1ccc(/C=C/C(=O)c2nnn(-c3ccc(Br)cc3)c2C)cc1OC", "growth": "46.9%"}
{"smiles": "CC(=O)OCCC/C(=C\\c1ccc2ccccc2c1)[N+](=O)[O-]", "growth": "-55.4% (active)"}
{"smiles": "C/C(=C(/c1ccc(Cl)cc1)c1ccc(OCCN2CCCCCC2)cc1)c1ccccc1", "growth": "72.5%"}
{"smiles": "CC1OC(Oc2c(-c3ccc(O)c(O)c3)oc3cc(O)cc(O)c3c2=O)C(O)C(O)C1O", "note": "(configuration not stated)", "growth": "102%"}
{"smiles": "COc1cc(OC)c(NC(=O)C(Sc2nc(C)cc(C)c2C#N)c2ccccc2)cc1Cl", "note": "(configuration not stated)", "growth": "93.6%"}
{"smiles": "COc1cc(C(C)c2ccc3c(ccn3C)c2)cc(OC)c1OC", "note": "(configuration not stated)", "growth": "51.9%"}
